Results published in PubChem BioAssay AID1159580 (chemical genetic matrix, 2015).
Several values for one entry are separate records, joined by “and”; a condition that tells them apart may be missing. Identical values can stand only once. Among all 5,500 compounds or so, about 2,000 (36%) were called active. Inconclusive results (about 18%) are left out. No stated cut-off is given here; in the data, active means normalized growth mostly below about 0.91 (no sharp cut-off); inconclusive means no clear call, values can overlap the other calls; inactive means mostly above about 0.92. The list shows a part of the results.

Assay: chemical genetic growth profiling, strain panel (AID 1159580);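 further: tested at 20 µM; growth read once vehicle control cultures reached saturation at 30 °C; 1 = growth at the plate median or of vehicle wells; lower values mean less growth of the strain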
Conditions: S. cerevisiae deletion strains, growth OD

Measured: normalized growth

CN(C)[C@@H]1C(=O)C(C(N)=O)=C(O)[C@@]2(O)C(=O)C3=C(O)c4c(O)ccc(Cl)c4[C@@](C)(O)[C@H]3C[C@@H]12
inactive: locus YAL013W, strain DEP1, active compounds read low 1.01 | locus YAL021C, strain ccr4, active compounds read low 0.956 | locus YAL026C, strain drs2, active compounds read low 0.983 | locus YAL030W, strain snc1, active compounds read low 0.981 | locus YBL061C, strain skt5, active compounds read low 0.98 | locus YBR009C, strain hhf1, active compounds read low 0.979 | locus YBR021W, strain FUR4, active compounds read low 0.961 | locus YBR023C, strain chs3, active compounds read low 0.993 | locus YBR171W, strain sec66, active compounds read low 0.979 | locus YBR229C, strain ROT2, active compounds read low 1.01 | locus YBR231C, strain swc5, active compounds read low 0.986 | locus YBR279W, strain paf1, active compounds read low 0.987 | locus YCL011C, strain gbp2, active compounds read low 0.967 | locus YCL016C, strain dcc1, active compounds read low 0.967 | locus YCL029C, strain bik1, active compounds read low 1.02 | locus YCL069W, strain vba3, active compounds read low 0.986 | locus YCR088W, strain abp1, active compounds read low 0.988 | locus YDL005C, strain med2, active compounds read low 0.985 | locus YDL035C, strain GPR1, active compounds read low 0.976 | locus YDL040C, strain nat1, active compounds read low 0.983 | locus YDL074C, strain BRE1, active compounds read low 0.968 | locus YDL101C, strain DUN1, active compounds read low 1 | locus YDL185W, strain tfp1, active compounds read low 1.01 | locus YDL192W, strain arf1, active compounds read low 0.97 | locus YDR001C, strain nth1, active compounds read low 0.969 | locus YDR069C, strain doa4, active compounds read low 0.947 | locus YDR101C, strain arx1, active compounds read low 0.996 | locus YDR137W, strain rgp1, active compounds read low 0.957 | locus YDR150W, strain NUM1, active compounds read low 1 | locus YDR159W, strain sac3, active compounds read low 0.968 | locus YDR162C, strain NBP2, active compounds read low 1 | locus YDR195W, strain ref2 0.945 | locus YDR297W, strain sur2, active compounds read low 0.991 | locus YDR318W, strain mcm21, active compounds read low 1 | locus YDR334W, strain swr1, active compounds read low 0.968 | locus YDR335W, strain msn5, active compounds read low 0.98 | locus YDR388W, active compounds read low 1.01 | locus YDR392W, strain spt3, active compounds read low 0.895 | locus YDR502C, strain sam2, active compounds read low 1.01 | locus YEL003W, strain gim4, active compounds read low 0.973 | locus YEL037C, strain rad23, active compounds read low 0.983 | locus YEL061C, strain CIN8 (second series), active compounds read low 0.986 | locus YEL061C, strain CIN8, active compounds read low 0.996 | locus YER015W, strain faa2, active compounds read low 0.977 | locus YER016W, strain bim1, active compounds read low 0.984 | locus YER110C, active compounds read low 1.01 | locus YER111C, strain swi4, active compounds read low 0.977 | locus YER155C, strain BEM2 (second series), active compounds read low 0.95 | locus YER155C, strain BEM2, active compounds read low 1.02 | locus YER167W, strain BCK2, active compounds read low 1.01 | locus YFR010W, strain ubp6, active compounds read low 0.972 | locus YGL078C, strain dbp3, active compounds read low 0.994 | locus YGL086W, strain mad1, active compounds read low 0.981 | locus YGL167C, strain pmr1, active compounds read low 0.959 | locus YGL173C, strain kem1, active compounds read low 0.985 | locus YGL227W, strain vid30, active compounds read low 0.984 | locus YGL240W, strain doc1, active compounds read low 0.982 | locus YGL248W, strain PDE1, active compounds read low 0.942 | locus YGL253W, strain hxk2, active compounds read low 0.974 | locus YGR078C, strain PAC10, active compounds read low 0.976 | locus YGR135W, strain pre9, active compounds read low 0.994 | locus YGR252W, strain gcn5, active compounds read low 1 | locus YHR013C, strain ard1, active compounds read low 0.98 | locus YHR027C, strain rpn1, active compounds read low 0.981 | locus YHR030C, strain SLT2, active compounds read low 1.01 and 1.03 | locus YHR079C, strain IRE1 (second series), active compounds read low 1.01 | locus YHR079C, strain IRE1, active compounds read low 1.1 | locus YHR094C, strain hxt1, active compounds read low 1.01 | locus YHR129C, strain ARP1, active compounds read low 0.99 | locus YHR142W, strain chs7, active compounds read low 0.986 | locus YHR200W, strain rpn10, active compounds read low 0.987 | locus YIL066C, strain RNR3, active compounds read low 0.922 | locus YIL073C, strain SPO22, active compounds read low 0.976 | locus YIL125W, strain kgd1, active compounds read low 0.998 | locus YIR030C, strain dcg1, active compounds read low 1.01 | locus YJL092W, strain hpr5, active compounds read low 0.971 | locus YJL095W, strain BCK1 (second series), active compounds read low 0.971 | locus YJL095W, strain BCK1, active compounds read low 0.981 and 1.04 | locus YJL115W, strain asf1, active compounds read low 0.96 | locus YJL129C, strain trk1, active compounds read low 0.991 | locus YJL134W, strain LCB3, active compounds read low 1.01 | locus YJL154C, strain vps35, active compounds read low 0.973 | locus YJL164C, strain tpk1, active compounds read low 0.961 | locus YJL166W, strain qcr8, active compounds read low 0.97 | locus YJL168C, strain set2, active compounds read low 1 | locus YJL187C, strain SWE1 (second series), active compounds read low 0.988 | locus YJR043C, strain POL32, active compounds read low 0.971 | locus YJR066W, strain TOR1, active compounds read low 0.972 | locus YJR075W, strain HOC1, active compounds read low 1 | locus YKL009W, strain mrt4, active compounds read low 1.02 | locus YKL068W, active compounds read low 1 | locus YKL085W, strain MDH1 (second series), active compounds read low 1.01 | locus YKL085W, strain MDH1, active compounds read low 1.01 | locus YKL160W, strain elf1, active compounds read low 0.962 | locus YKR001C, strain vps1, active compounds read low 0.978 | locus YKR026C, strain gcn3, active compounds read low 0.975 | locus YKR091W, strain srl3, active compounds read low 0.985 | locus YLL001W, strain dnm1, active compounds read low 0.976 | locus YLL026W, active compounds read low 0.987 | locus YLL041C, strain sdh2, active compounds read low 0.97 | locus YLR027C, strain aat2, active compounds read low 0.987 | locus YLR039C, strain RIC1, active compounds read low 1.01 | locus YLR058C, strain SHM2, active compounds read low 0.998 | locus YLR102C, strain apc9, active compounds read low 1.02 | locus YLR113W, strain HOG1, active compounds read low 1.05 | locus YLR221C, strain rsa3, active compounds read low 0.987 | locus YLR258W, strain gsy2, active compounds read low 0.975 | locus YLR262C, strain YPT6 (second series), active compounds read low 1.01 | locus YLR262C, strain YPT6, active compounds read low 1.03 | locus YLR268W, strain sec22, active compounds read low 0.992 | locus YLR320W, strain mms22, active compounds read low 0.996 | locus YLR330W, strain CHS5, active compounds read low 0.999 | locus YLR342W, strain FKS1 (second series), active compounds read low 0.848 | locus YLR342W, strain FKS1, active compounds read low 0.989 | locus YLR357W, strain rsc2, active compounds read low 0.938 | locus YLR370C, strain arc18, active compounds read low 0.96 | locus YLR371W, strain rom2, active compounds read low 0.983 | locus YLR384C, strain iki3, active compounds read low 0.995 | locus YLR418C, strain cdc73, active compounds read low 0.988 | locus YML016C, strain PPZ1, active compounds read low 0.998 | locus YML032C, strain rad52, active compounds read low 0.988 | locus YML120C, strain ndi1, active compounds read low 0.97 | locus YML124C, strain tub3, active compounds read low 1.01 | locus YMR058W, strain fet3, active compounds read low 0.965 | locus YMR078C, strain ctf18, active compounds read low 1 | locus YMR125W, strain sto1, active compounds read low 0.944 | locus YMR129W, active compounds read low 0.983 | locus YMR205C, strain PFK2, active compounds read low 0.989 | locus YMR223W, strain ubp8, active compounds read low 0.985 | locus YMR231W, strain pep5, active compounds read low 0.99 | locus YMR307W, strain GAS1, active compounds read low 0.956 | locus YNL067W, strain RPL9B, active compounds read low 0.991 | locus YNL071W, strain lat1, active compounds read low 0.989 | locus YNL183C, strain NPR1, active compounds read low 0.982 | locus YNL209W, strain ssb2, active compounds read low 0.99 | locus YNL233W, strain BNI4, active compounds read low 0.974 | locus YNL248C, strain rpa49, active compounds read low 0.993 | locus YNL250W, strain rad50, active compounds read low 1.01 | locus YNL271C, strain bni1, active compounds read low 1.01 | locus YNL298W, strain CLA4, active compounds read low 1.03 | locus YNL307C, strain MCK1, active compounds read low 1.01 | locus YNL322C, strain KRE1 (second series), active compounds read low 0.983 | locus YNR049C, strain mso1, active compounds read low 0.968 | locus YNR052C, strain pop2, active compounds read low 0.997 | locus YOL006C, strain TOP1, active compounds read low 0.768 | locus YOL012C, strain htz1 1.03 | locus YOL147C, strain pex11, active compounds read low 1.02 | locus YOR001W, strain rrp6, active compounds read low 0.978 | locus YOR061W, strain CKA2, active compounds read low 0.988 | locus YOR069W, strain VPS5, active compounds read low 1 | locus YOR070C, strain gyp1, active compounds read low 0.98 | locus YOR080W, strain dia2, active compounds read low 0.974 | locus YOR083W, strain WHI5, active compounds read low 0.952 | locus YOR106W, strain vam3, active compounds read low 0.929 | locus YOR136W, strain idh2, active compounds read low 1.03 | locus YOR144C, strain elg1, active compounds read low 1.01 | locus YOR184W, strain ser1, active compounds read low 1.02 | locus YOR231W, strain MKK1, active compounds read low 1.05 | locus YOR265W, strain rbl2, active compounds read low 0.989 | locus YOR270C, strain vph1, active compounds read low 0.991 | locus YOR290C, strain snf2, active compounds read low 0.941 | locus YOR316C, strain cot1, active compounds read low 1.01 | locus YPL051W, strain arl3, active compounds read low 0.984 | locus YPL055C, strain LGE1, active compounds read low 0.96 | locus YPL078C, strain atp4, active compounds read low 0.958 | locus YPL106C, strain sse1, active compounds read low 0.929 | locus YPL240C, strain hsp82, active compounds read low 0.981 | locus YPL241C, strain CIN2, active compounds read low 0.997 | locus YPL256C, strain CLN2, active compounds read low 1.03 | locus YPR119W, strain clb2, active compounds read low 1.02 | locus YPR141C, strain kar3, active compounds read low 1.01 | locus YPR163C, strain tif3, active compounds read low 0.995 | locus YPR167C, strain met16, active compounds read low 1.01 | strain wtn01, active compounds read low 0.979
